Sampled rows, rich in hits. Any-hit rate of the full collection: about 19%.
HT1080-NT tox: kills 2HG-producing HT-1080-NT fibrosarcoma cells; HT-1080-NT fibrosarcoma viability, CellTiter-Glo ATP luminescence, 48 h; 360,000 tested, 1.6% active; Potency, µM (doses to about 46.1 µM), inactives show at the highest dose activity, negative = less viability, most hits filed as cytotoxic;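 also: NT is the 2HG producing partner of a matched IDH1 knockdown line; potency is read from the fitted curve at half-maximal effect; 0% = DMSO-treated cells and -100% = media-only wells without cells; nearly all actives have a fitted effect of over 55% in size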
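HT-1080-NT; 750 cells/well; 5% FBS RPMI; 48 h compound, 37 degrees C; CellTiter-Glo luminescence; curve fitting and curve-class assignment.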
HT1080 IDH1KD tx: HT-1080 IDH1 knockdown cell toxicity (counter line); HT-1080 IDH1 knockdown viability, ATP luminescence, 48 h; Potency, µM (titrated, usually from 46.1 µM), for inactives: at the highest dose activity, negative = toxicity, most hits filed as cytotoxic; 360,000 tested, 2% active; AID 686971;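 also: potency is read from the fitted curve at half-maximal effect; 0% = DMSO wells and -100% = cell-free medium wells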
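In this qHTS, HT-1080 cells depleted of IDH1 are exposed for 48 h at 37 °C to compound titrations. Toxicity is scored from CellTiter-Glo luminescence, with DMSO as full viability and medium alone as none.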
ELG1 repair inh: blocks ELG1-dependent DNA repair in HEK293T cells. HEK293T ELG1-luciferase reporter, luminescence, 16 h; DNA damage induced by 5-fluorouridine. Potency, µM (highest dose often 46.1 µM), for the others: at the top dose activity change, negative = inhibition, actives largely listed as inhibitors. 330,000 tested, 2.3% active; also: potency is read from the fitted curve at half-maximal effect; nearly all actives have a fitted effect of over 55% in size
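Overnight (16 hr) co-exposure of 2,000 cells/well to 5-fluorouridine and compound at 37 °C preceded detection. Luciferase was quantified via ONE-Glo luminescence; loss of signal denotes inhibition.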
TDP1 cell CPT: growth inhibition of DT40 Tdp1-/-;hTDP1 cells with camptothecin (screen for TDP1 inhibitors). chicken DT40 Tdp1-/-;hTDP1 cells + 20 nM CPT, ATP luminescence, 48 h. 420,000 tested, 12% active. Potency, µM (highest dose often 46.2 µM), inactives show at the highest dose activity change, negative = growth inhibition, most hits filed as inhibitors. AID 686979; also: potency is read from the fitted curve at half-maximal effect; nearly all actives have a fitted effect of over 55% in size
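Cell growth measured by CellTiter-Glo luminescence after a minimum 48 h, 37 C compound exposure with 20 nM CPT in Tdp1-knockout DT40 cells stably expressing hTDP1, seeded 400/well; qHTS titration format.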
IL-1B inflam inh: inhibitors of inflammasome signaling (IL-1 beta secretion). activity change, % at 57.5 µM. 360,000 tested, 4.7% active. THP-1 LPS/ATP IL-1B secretion, AlphaLISA, 16 h; active compounds read low; in the data active = activity change below about -50%; inconclusive = mostly about -30% to -49%
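THP-1 cells pretreated 1 hr with compounds (up to 57.5 uM final), then stimulated with LPS (250 ng/mL final) plus ATP (1.25 mM final); secreted IL-1B measured by AlphaLISA after 16 hr, decreased signal indicating inhibition.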
TDP1 cell noCPT: qHTS for Inhibitors of human tyrosyl-DNA phosphodiesterase 1 (TDP1): qHTS in cells in absence of CPT | DT40 Tdp1-/- hTDP1 cells, no CPT, ATP luminescence, 48 h | Potency, µM (highest dose often 46.2 µM), for inactives: at the highest dose activity change, negative = growth inhibition, most hits filed as inhibitors | 420,000 tested, 15% active | AID 686978, 2013; also: potency is read from the fitted curve at half-maximal effect; nearly all actives have a fitted effect of over 55% in size
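Cells were dispensed at 400 per well, compounds added by pin tool, plates incubated ≥48 hr at 37 °C, then CellTiter-Glo added for 30 min at room temperature before luminescence reading. Line: DT40 Tdp1-/- complemented with hTDP1; camptothecin omitted.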
* = called active by the depositor. Unless noted, calls follow the shape of the dose curve; as a rule, active = well fitted curve in the direction sought with a large enough effect; inconclusive = small, poorly fitted or top-dose-only effect, or another doubt; inactive = no such curve, though single readings can be large; an effect the other way counts as inactive or inconclusive. Unless noted, % is scaled to controls: 0 for no effect and ±100 for the full control effect.

Results for Cc1ccc([N+](=O)[O-])cc1NC(=O)c1ccc2c(c1)OCO2 ?
HT1080-NT tox: 14%; HT1080 IDH1KD tx: 1%; ELG1 repair inh: -2%; TDP1 cell CPT: 11%; IL-1B inflam inh: 0; TDP1 cell noCPT: 3%

Results for CCc1ccc(C2N=C(N)Nc3nc4ccccc4n32)cc1 (configuration not stated) ?
TDP1 cell CPT: 16µM*; TDP1 cell noCPT: 18µM*

Results for COc1ccc(OCCOc2ccc(C)nc2[N+](=O)[O-])cc1 ?
HT1080-NT tox: -3%; HT1080 IDH1KD tx: -1%; ELG1 repair inh: inconclusive; TDP1 cell CPT: 0%; IL-1B inflam inh: 0; TDP1 cell noCPT: 2%

Results for CCCC(=O)Nc1ccccc1-c1nnn(CC(=O)Nc2ccc(OCC)cc2)n1 ?
HT1080-NT tox: -8%; HT1080 IDH1KD tx: -23%; ELG1 repair inh: inconclusive; TDP1 cell CPT: inconclusive; IL-1B inflam inh: 18; TDP1 cell noCPT: 21µM*

What do the screens show for `Cc1nn(CC(=O)Nc2sc3c(c2C#N)CCC(C(C)(C)C)C3)c(C)c1[N+](=O)[O-]` (configuration not stated)?
HT1080-NT tox: 15%; HT1080 IDH1KD tx: 24%; ELG1 repair inh: 3%; TDP1 cell CPT: 26µM*; IL-1B inflam inh: -3; TDP1 cell noCPT: 18µM*

What do the screens show for `CCc1ccc(C(=O)COC(=O)C(NC(=O)C2CCC(C)CC2)C(C)C)cc1` (configuration not stated)?
TDP1 cell CPT: -19%; TDP1 cell noCPT: inconclusive

What do the screens show for `Cn1c(CCN2CCN(c3ccccn3)CC2)nc2cc(NC(=O)COc3ccc(Cl)cc3)ccc21`?
HT1080-NT tox: inconclusive; HT1080 IDH1KD tx: -30%; ELG1 repair inh: 9.2µM*; TDP1 cell CPT: 18µM*; IL-1B inflam inh: -5; TDP1 cell noCPT: 4.1µM*

How did O=C(Nc1ccccc1)c1cc(C2COCCN2C(=O)C2CC2)on1 (configuration not stated) do in these assays?
HT1080-NT tox: inconclusive; HT1080 IDH1KD tx: 6%; TDP1 cell CPT: -15%; IL-1B inflam inh: 83; TDP1 cell noCPT: -1%

Results for CC(=O)N1c2ccc(S(=O)(=O)N3CCC(C(=O)NCCc4ccc(Cl)cc4)CC3)cc2CC1C (configuration not stated) ?
HT1080-NT tox: inconclusive; HT1080 IDH1KD tx: -21%; ELG1 repair inh: inconclusive; TDP1 cell CPT: 16µM*; IL-1B inflam inh: -2; TDP1 cell noCPT: 10µM*

What do the screens show for `COc1ccc(-c2[nH]ncc2CN2CCC(O)(c3ccc(Cl)cc3)CC2)cc1`?
HT1080-NT tox: inconclusive; HT1080 IDH1KD tx: inconclusive; ELG1 repair inh: inconclusive; TDP1 cell CPT: inconclusive; IL-1B inflam inh: -59*; TDP1 cell noCPT: 10µM*

What do the screens show for `Cc1sc(N/N=C/c2ccco2)nc1-c1ccccc1`?
HT1080-NT tox: -16%; HT1080 IDH1KD tx: -28%; ELG1 repair inh: inconclusive; TDP1 cell CPT: inconclusive; IL-1B inflam inh: -11; TDP1 cell noCPT: 23µM*

Results for O=C(NCc1cccs1)C1CCN(c2ccc(S(=O)(=O)N3CCOCC3)cc2Cl)CC1 ?
HT1080-NT tox: inconclusive; HT1080 IDH1KD tx: inconclusive; ELG1 repair inh: 18µM*; TDP1 cell CPT: 3.7µM*; IL-1B inflam inh: -13; TDP1 cell noCPT: 2.6µM*

How did O=C(OCc1cc(=O)n2nc(-c3cccs3)sc2n1)c1ccccc1 do in these assays?
TDP1 cell CPT: 7%; TDP1 cell noCPT: -17%

What do the screens show for `CC(C)(C)OC(=O)N1CCC(c2c(C(=O)Nc3ccc4c(c3)OCCO4)cnn2-c2ccc(F)cc2F)CC1`?
TDP1 cell CPT: 21µM*; TDP1 cell noCPT: -108%

What do the screens show for `Cc1ccc(NC(=O)CC2Sc3ccccc3NC2=O)c(C)c1` (configuration not stated)?
TDP1 cell CPT: inconclusive; TDP1 cell noCPT: 23µM*

Results for Cc1cc(C)cc(-n2ccn(Cc3ccccc3C)c(=O)c2=O)c1 ?
TDP1 cell CPT: -21%; TDP1 cell noCPT: -29%

Results for COc1ccc(C(=O)Nc2ccc3[nH]ccc3c2)cc1OC ?
HT1080-NT tox: -12%; HT1080 IDH1KD tx: -17%; TDP1 cell CPT: 13%; IL-1B inflam inh: -27; TDP1 cell noCPT: 3%

Results for CCN1C(=O)[C@H]2[C@H]3CN=C(SCc4ccc(Cl)cc4)N3[C@@](Cc3ccccc3)(C(=O)OC)[C@H]2C1=O ?
HT1080-NT tox: inconclusive; HT1080 IDH1KD tx: inconclusive; ELG1 repair inh: inconclusive; TDP1 cell CPT: inconclusive; IL-1B inflam inh: -18; TDP1 cell noCPT: 12µM*

How did COc1ccc(-n2nc(C(=O)Nc3cc(OC)c(OC)c(OC)c3)c(=O)n(C)c2=O)cc1 do in these assays?
TDP1 cell CPT: inconclusive; TDP1 cell noCPT: -28%

What do the screens show for `COc1cccc(-c2cnc3c(NC=O)cc(-c4ccc(OC)cc4OC)cn23)c1`?
HT1080-NT tox: inconclusive; HT1080 IDH1KD tx: inconclusive; TDP1 cell CPT: 0.015µM*; IL-1B inflam inh: 47; TDP1 cell noCPT: 0.021µM*

Results for Clc1ccc2c(NCc3ccco3)ncnc2c1 ?
HT1080-NT tox: -12%; HT1080 IDH1KD tx: -16%; ELG1 repair inh: -5%; TDP1 cell CPT: 15µM*; IL-1B inflam inh: 19; TDP1 cell noCPT: 13µM*

How did O=C(COc1ccc([N+](=O)[O-])cc1)N1CCN(c2nnc(-c3ccccc3)c3ccccc23)CC1 do in these assays?
HT1080-NT tox: -4%; HT1080 IDH1KD tx: 19%; ELG1 repair inh: -13%; TDP1 cell CPT: 21µM*; IL-1B inflam inh: 10; TDP1 cell noCPT: 8.2µM*

What do the screens show for `CC(=O)Nc1ccc(N(C(=O)c2ccco2)C(C(=O)NC2CCCCC2)c2ccccc2)cc1` (configuration not stated)?
HT1080-NT tox: -4%; HT1080 IDH1KD tx: -3%; ELG1 repair inh: 17%; TDP1 cell CPT: -14%; IL-1B inflam inh: -53*; TDP1 cell noCPT: inconclusive

Results for CC(Cc1cccs1)NC(=O)Nc1ccc(Cl)c(Cl)c1 (configuration not stated) ?
HT1080-NT tox: inconclusive; HT1080 IDH1KD tx: inconclusive; ELG1 repair inh: inconclusive; TDP1 cell CPT: 23µM*; IL-1B inflam inh: -4; TDP1 cell noCPT: 23µM*

Results for CC(=O)N1c2ccc(S(=O)(=O)N3CCC(C(=O)NC(C)c4ccccc4)CC3)cc2CC1C (configuration not stated) ?
HT1080-NT tox: 3%; HT1080 IDH1KD tx: 1%; ELG1 repair inh: 11%; TDP1 cell CPT: 1%; IL-1B inflam inh: 7; TDP1 cell noCPT: -16%
